The source of these data is doi:10.1101/2024.03.05.583629.

For the experiment, the target named is pT7_6His-AlfaTag-HOXD13 (human, UniProt P35453 263-343). Briefly: PADIT-seq. The settings on record: dsDNA, one strand shown.
Sequence of pT7_6His-AlfaTag-HOXD13 (P35453 263-343): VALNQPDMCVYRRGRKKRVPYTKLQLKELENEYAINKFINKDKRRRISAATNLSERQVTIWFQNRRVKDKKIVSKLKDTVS
For “CTCGAGGATATCAAGATCTGGCCTCGGCCTTTTAGACGGAACCTCTAGCTAGCCGACTCACTATAGGGATAATCGCCCTGAGCAAAGACC”, the binding signal was -0.199 ± 0.091 log2FC.

In the case of “CTCGAGGATATCAAGATCTGGCCTCGGCAACTGGGCGGGAACCTCTAGCTAGCCGACTCACTATAGGGATAATCGCCCTGAGCAAAGACC”, the binding signal is -0.923 ± 0.12 log2FC.

With “CTCGAGGATATCAAGATCTGGCCTCGGCTCATTAAAAGGAACCTCTAGCTAGCCGACTCACTATAGGGATAATCGCCCTGAGCAAAGACC”, the binding signal came to 2.97 ± 0.0761 log2FC.

Sequence “CTCGAGGATATCAAGATCTGGCCTCGGCCGGATAAAAGGAACCTCTAGCTAGCCGACTCACTATAGGGATAATCGCCCTGAGCAAAGACC” yielded a binding signal of 0.58 ± 0.0859 log2FC.

In turn, “CTCGAGGATATCAAGATCTGGCCTCGGCGTTTTACGAGGAACCTCTAGCTAGCCGACTCACTATAGGGATAATCGCCCTGAGCAAAGACC” showed a binding signal of 3.47 ± 0.133 log2FC.

For the sequence “CTCGAGGATATCAAGATCTGGCCTCGGCTTTTTAAAAGGAACCTCTAGCTAGCCGACTCACTATAGGGATAATCGCCCTGAGCAAAGACC”, the binding signal is 2.52 ± 0.0678 log2FC.

“CTCGAGGATATCAAGATCTGGCCTCGGCTTTTTATATGGAACCTCTAGCTAGCCGACTCACTATAGGGATAATCGCCCTGAGCAAAGACC”: the binding signal turned out to be 3.25 ± 0.0873 log2FC.

As for “CTCGAGGATATCAAGATCTGGCCTCGGCATTTTAACTGGAACCTCTAGCTAGCCGACTCACTATAGGGATAATCGCCCTGAGCAAAGACC”, the binding signal was found to be 1.48 ± 0.0833 log2FC.

Turning to “CTCGAGGATATCAAGATCTGGCCTCGGCTTTTTACTCGGAACCTCTAGCTAGCCGACTCACTATAGGGATAATCGCCCTGAGCAAAGACC”, the binding signal amounted to 0.725 ± 0.0977 log2FC.

In the case of “CTCGAGGATATCAAGATCTGGCCTCGGCGTTTTATCAGGAACCTCTAGCTAGCCGACTCACTATAGGGATAATCGCCCTGAGCAAAGACC”, the binding signal was determined as 2.41 ± 0.0928 log2FC.

Regarding “CTCGAGGATATCAAGATCTGGCCTCGGCGGACTAAAAGGAACCTCTAGCTAGCCGACTCACTATAGGGATAATCGCCCTGAGCAAAGACC”, the binding signal is -0.896 ± 0.106 log2FC.

Regarding “CTCGAGGATATCAAGATCTGGCCTCGGCCGAGTAAAAGGAACCTCTAGCTAGCCGACTCACTATAGGGATAATCGCCCTGAGCAAAGACC”, the binding signal was determined as 0.186 ± 0.114 log2FC.

On to “CTCGAGGATATCAAGATCTGGCCTCGGCGCGCTTGCGGGAACCTCTAGCTAGCCGACTCACTATAGGGATAATCGCCCTGAGCAAAGACC”, for which the binding signal is -0.651 ± 0.137 log2FC.
